{"source": "PubChem BioAssay (NCATS)", "key": {"[1]": {"assay": "Primary qHTS for inhibitors of nuclear receptor binding SET domain protein 2 (NSD2) in an isogenic RCH-ACV NSD2 p.E1099K mutant (9B) (AID 1645876)"}, "[2]": {"assay": "Primary qHTS for inhibitors of nuclear receptor binding SET domain protein 2 (NSD2) in an RCH-ACV wild type WT cells (2C) (AID 1645877); further: potency means the concentration at half of the fitted maximal effect"}}, "note": "Records with an inconclusive call do not appear. Entries that show only a call come without a potency. Unmarked numbers belong to inactive results. Activity calls are given as the source filed them. The call rests on the fitted dose curve; in most records, active means well fitted curve in the direction sought with a large enough effect; inconclusive means small, poorly fitted or top-dose-only effect, or another doubt; inactive means no such curve, though single readings can be large; an effect the other way counts as inactive or inconclusive. Further: nearly all actives have a fitted effect of over 70% in size."}
{"smiles": "COC(=O)C1=C[C@@H](O)[C@@H](O)[C@H](O[C@@H]2O[C@H](COC(=O)/C=C/c3ccccc3)[C@@H](O)[C@H](O)[C@H]2O)C1", "values": [{"measurement": "Potency", "setting": "[1]", "value": "inactive"}, {"measurement": "Potency", "setting": "[2]", "value": "inactive"}]}
{"smiles": "COC(=O)CC1(O)C(=O)Nc2ccccc21", "note": "(centres undefined)", "values": [{"measurement": "Potency", "setting": "[1]", "value": "inactive"}, {"measurement": "Potency", "setting": "[2]", "value": "inactive"}]}
{"smiles": "C=C1CC2[C@]3(C)C(=C(O)C(=O)[C@@]2(C)[C@]2(C(=O)OC)C(=O)C(C)OC(=O)[C@@]12C)C(C)(C)C(=O)CC3O", "note": "(some centres undefined)", "values": [{"measurement": "Potency", "setting": "[1]", "value": "inactive"}, {"measurement": "Potency", "setting": "[2]", "value": "inactive"}]}
{"smiles": "COC1=CC(=O)C[C@@H](C)[C@]12Oc1cc(OC)cc(OC)c1C2=O", "values": [{"measurement": "Potency", "setting": "[1]", "value": "inactive"}, {"measurement": "Potency", "setting": "[2]", "value": "inactive"}]}
{"smiles": "CC1=C2CC3OC3(C)CCC3OC3(C)CC2OC1=O", "note": "(centres undefined)", "values": [{"measurement": "Potency", "setting": "[1]", "value": "inactive"}, {"measurement": "Potency", "setting": "[2]", "value": "inactive"}]}
{"smiles": "CC1(C)C(O)CCC2(C)C1C(O)C=C1COC(=O)C12O", "note": "(centres undefined)", "values": [{"measurement": "Potency", "setting": "[1]", "value": "inactive"}, {"measurement": "Potency", "setting": "[2]", "value": "inactive"}]}
{"smiles": "COc1cc(/C=C/C(=O)OC[C@H]2O[C@H](O[C@]3(CO)O[C@H](CO)[C@@H](O)[C@@H]3O)[C@H](O)[C@@H](O)[C@@H]2O)cc(OC)c1O", "values": [{"measurement": "Potency", "setting": "[1]", "value": "inactive"}, {"measurement": "Potency", "setting": "[2]", "value": "inactive"}]}
{"smiles": "CC(O)(CC(=O)O)CC(=O)O[C@@H]1[C@@H](O)[C@H](OCCc2ccccc2)O[C@H](CO)[C@H]1O", "note": "(some centres undefined)", "values": [{"measurement": "Potency", "setting": "[1]", "value": "inactive"}, {"measurement": "Potency", "setting": "[2]", "value": "inactive"}]}
{"smiles": "C[C@@H]1O[C@@H](O[C@H]2[C@H](O[C@H]3[C@H](O[C@H]4CC[C@@]5(CO)C(CC[C@]6(C)C5CC=C5C7CC(C)(C)C[C@@H](O)[C@]7(C)CC[C@]56C)C4(C)C)O[C@H](C(=O)O)[C@@H](O)[C@@H]3O)OC[C@@H](O)[C@@H]2O)[C@H](O)[C@H](O)[C@H]1O", "note": "(some centres undefined)", "values": [{"measurement": "activity change, negative = viability loss", "setting": "[1]", "value": "-1.45% [at 9.23 µM]"}, {"measurement": "activity change, negative = cell killing", "setting": "[2]", "value": "-8.5% [at 9.23 µM]"}]}
{"smiles": "OC[C@H]1O[C@@H](OC(CCCCc2ccc(O)cc2)CCc2ccc(O)cc2)[C@H](O[C@@H]2OC[C@](O)(CO)[C@H]2O)[C@@H](O)[C@@H]1O", "note": "(some centres undefined)", "values": [{"measurement": "Potency", "setting": "[1]", "value": "inactive"}, {"measurement": "Potency", "setting": "[2]", "value": "inactive"}]}
{"smiles": "COC1CCCC/C(C)=C/C2C=C(C)C(C)C3C(CC(C)C)NC(=O)C23C(=O)C1", "note": "(centres undefined)", "values": [{"measurement": "Potency", "setting": "[1]", "value": "inactive"}, {"measurement": "Potency", "setting": "[2]", "value": "inactive"}]}
{"smiles": "C=CC1(C)C=C2C(=O)CC3C(C)(C)CCCC3(C(=O)O)C2(O)CC1", "note": "(centres undefined)", "values": [{"measurement": "Potency", "setting": "[1]", "value": "inactive"}, {"measurement": "Potency", "setting": "[2]", "value": "inactive"}]}
{"smiles": "COC(=O)C1=CO[C@@H](O[C@@H]2O[C@H](CO[C@@H]3O[C@H](COC(=O)/C=C/c4ccc(O)cc4)[C@@H](O)[C@H](O)[C@H]3O)[C@@H](O)[C@H](O)[C@H]2O)[C@@H]2C(CO)=CC[C@H]12", "values": [{"measurement": "Potency", "setting": "[1]", "value": "inactive"}, {"measurement": "Potency", "setting": "[2]", "value": "inactive"}]}
{"smiles": "C=C[C@H]1[C@H](O[C@@H]2O[C@H](CO)[C@@H](O)[C@H](O)[C@H]2O)OC=C(C(=O)OC)[C@H]1C[C@@H]1N[C@H](C(=O)O)Cc2c1[nH]c1ccccc21", "values": [{"measurement": "Potency", "setting": "[1]", "value": "inactive"}, {"measurement": "Potency", "setting": "[2]", "value": "inactive"}]}
{"smiles": "COc1cc(/C=C/C(=O)OC2[C@H](O)CC(O)(C(=O)O)C[C@H]2O)ccc1O", "note": "(some centres undefined)", "values": [{"measurement": "Potency", "setting": "[1]", "value": "inactive"}, {"measurement": "Potency", "setting": "[2]", "value": "inactive"}]}
{"smiles": "C=C1CC23CC1(O)CCC2C1=CC2OC(=O)C(C)(C2O)C1C3C(=O)O", "note": "(centres undefined)", "values": [{"measurement": "Potency", "setting": "[1]", "value": "inactive"}, {"measurement": "Potency", "setting": "[2]", "value": "inactive"}]}
{"smiles": "NCc1ccc(OCCCc2sc(-c3ccc4c(c3)/C(=N/Nc3nc5ccccc5s3)CCC4)nc2C(=O)O)cc1", "values": [{"measurement": "Potency", "setting": "[1]", "value": "inactive"}, {"measurement": "Potency", "setting": "[2]", "value": "5.15 µM (active)"}]}
{"smiles": "Cc1coc2c1CC1OC1(C)CCC1OC1(C)C2", "note": "(centres undefined)", "values": [{"measurement": "Potency", "setting": "[1]", "value": "inactive"}, {"measurement": "Potency", "setting": "[2]", "value": "inactive"}]}
{"smiles": "CC1=CC(=O)C2C(C)(C)CC(O)CC2(C)C1CO", "note": "(centres undefined)", "values": [{"measurement": "Potency", "setting": "[1]", "value": "inactive"}, {"measurement": "Potency", "setting": "[2]", "value": "inactive"}]}
{"smiles": "C=C1[C@@H]2CC[C@@]3(C)[C@H](c4ccoc4)OC(=O)C[C@]13O[C@H]1CC(=O)C(C)(C)[C@H](CC(=O)OC)[C@]12C", "values": [{"measurement": "Potency", "setting": "[1]", "value": "inactive"}, {"measurement": "Potency", "setting": "[2]", "value": "inactive"}]}
{"smiles": "O=C(/C=C/c1ccc(O)cc1)OCC1=C[C@@H](O)[C@@H]2C=CO[C@@H](O[C@@H]3O[C@H](CO)[C@@H](O)[C@H](O)[C@H]3O)[C@H]12", "values": [{"measurement": "Potency", "setting": "[1]", "value": "inactive"}, {"measurement": "Potency", "setting": "[2]", "value": "inactive"}]}
{"smiles": "OCc1ccccc1O[C@@H]1O[C@H](CO)[C@@H](O)[C@H](O)[C@H]1O", "values": [{"measurement": "Potency", "setting": "[1]", "value": "inactive"}, {"measurement": "Potency", "setting": "[2]", "value": "inactive"}]}
{"smiles": "C=CCc1ccc(O[C@@H]2O[C@H](CO[C@@H]3O[C@@H](C)[C@H](O)[C@@H](O)[C@H]3O)[C@@H](O)[C@H](O)[C@H]2O)cc1", "values": [{"measurement": "Potency", "setting": "[1]", "value": "inactive"}, {"measurement": "Potency", "setting": "[2]", "value": "inactive"}]}
{"smiles": "C=C1CCC2C(C)(COC3OC(COC(=O)CC(=O)O)C(O)C(O)C3O)CCCC2(C)C1CCC1=CCOC1=O", "note": "(centres undefined)", "values": [{"measurement": "Potency", "setting": "[1]", "value": "inactive"}, {"measurement": "Potency", "setting": "[2]", "value": "inactive"}]}
{"smiles": "CC(=O)O[C@@H]1C[C@@]23C[C@@]24CC[C@H](OC2OC[C@@H](O)[C@H](O)[C@H]2O)C(C)(C)[C@@H]4CC[C@H]3[C@]2(C)CC3OC4(C[C@@H](C)C3[C@@]12C)OCC1(C)OC14", "note": "(some centres undefined)", "values": [{"measurement": "Potency", "setting": "[1]", "value": "inactive"}, {"measurement": "Potency", "setting": "[2]", "value": "inactive"}]}
{"smiles": "CC(C)C1=CC2=CCC3[C@](C)(CCC[C@@]3(C)C(=O)O)C2CC1=O", "note": "(some centres undefined)", "values": [{"measurement": "Potency", "setting": "[1]", "value": "inactive"}, {"measurement": "Potency", "setting": "[2]", "value": "inactive"}]}
{"smiles": "CCC(C)C(=O)O[C@@H]1[C@@H](O)[C@@H](O[C@H]2O[C@H](CO)[C@@H](O)[C@H](O)[C@H]2O)O[C@H](CO)[C@H]1O", "note": "(some centres undefined)", "values": [{"measurement": "Potency", "setting": "[1]", "value": "inactive"}, {"measurement": "Potency", "setting": "[2]", "value": "inactive"}]}
{"smiles": "COc1cc(-c2cccc(O)c2)cc2c1OCO2", "values": [{"measurement": "Potency", "setting": "[1]", "value": "inactive"}, {"measurement": "Potency", "setting": "[2]", "value": "inactive"}]}
{"smiles": "COC1=Cc2c(nc3n(c2=O)C(C)C(=O)NC3(O)C(C)C)OC=C1", "note": "(centres undefined)", "values": [{"measurement": "Potency", "setting": "[1]", "value": "inactive"}, {"measurement": "Potency", "setting": "[2]", "value": "inactive"}]}
{"smiles": "CC(=O)c1c(C)cc(O[C@@H]2O[C@H](CO)[C@@H](O)[C@H](O)[C@H]2O)cc1O", "values": [{"measurement": "Potency", "setting": "[1]", "value": "inactive"}, {"measurement": "Potency", "setting": "[2]", "value": "inactive"}]}
{"smiles": "COC(=O)C1=COC(O[C@@H]2O[C@H](CO)[C@@H](O)[C@H](O)[C@H]2O)/C(=C\\COC(=O)c2ccc(OC3OC(CO)C(O)C(O)C3O)c(OC)c2)C1CC(=O)OCCc1ccc(O)cc1", "note": "(some centres undefined)", "values": [{"measurement": "outcome", "setting": "[1]", "value": "inactive [at 9.23 µM]"}, {"measurement": "outcome", "setting": "[2]", "value": "inactive [at 9.23 µM]"}]}
{"smiles": "CNC(=O)[C@H]1O[C@@H](n2cnc3c(NCc4ccc(N)c(I)c4)ncnc32)[C@H](O)[C@@H]1O", "values": [{"measurement": "activity change, negative = viability loss", "setting": "[1]", "value": "-0.539% [at 9.23 µM]"}, {"measurement": "activity change, negative = cell killing", "setting": "[2]", "value": "2.39% [at 9.23 µM]"}]}
{"smiles": "CC(c1c[nH]c2ccccc12)C(O)C(=O)O", "note": "(centres undefined)", "values": [{"measurement": "Potency", "setting": "[1]", "value": "inactive"}, {"measurement": "Potency", "setting": "[2]", "value": "inactive"}]}
{"smiles": "C1CCN2CC3C[C@@H](CN4CCCC[C@@H]34)[C@H]2C1", "values": [{"measurement": "Potency", "setting": "[1]", "value": "inactive"}, {"measurement": "Potency", "setting": "[2]", "value": "inactive"}]}
{"smiles": "CC(C)=CCC[C@](C)(O[C@@H]1O[C@H](CO[C@@H]2OC[C@@H](O)[C@H](O)[C@H]2O)[C@@H](O)[C@H](O)[C@H]1O)[C@H]1CC[C@]2(C)[C@@H]1[C@H](O)C[C@@H]1[C@@]3(C)CC[C@H](O[C@@H]4O[C@H](CO)[C@@H](O)[C@H](O)[C@H]4O[C@@H]4O[C@H](CO)[C@@H](O)[C@H](O)[C@H]4O)C(C)(C)[C@@H]3CC[C@]12C", "values": [{"measurement": "Potency", "setting": "[1]", "value": "inactive"}, {"measurement": "Potency", "setting": "[2]", "value": "inactive"}]}
{"smiles": "CC12CCC3C(C)(C)C(O)CCC3(C)C1Cc1c(oc(C(=O)O)cc1=O)O2", "note": "(centres undefined)", "values": [{"measurement": "Potency", "setting": "[1]", "value": "inactive"}, {"measurement": "Potency", "setting": "[2]", "value": "inactive"}]}
{"smiles": "COc1ccc(C(=O)O[C@H]2CC(C)=CC[C@@]3(C)[C@@H](OC(C)=O)C[C@@](O)(C(C)C)[C@H]23)cc1", "values": [{"measurement": "Potency", "setting": "[1]", "value": "inactive"}, {"measurement": "Potency", "setting": "[2]", "value": "inactive"}]}
